# Measurements from PubChem BioAssay (NCI).
# “And” between values parts separate entries of the source, which are not always exact repeats. Equal values may be shown once. This is part of a sample that, as a whole, favours compounds with a hit. Of some 83,000 tested, about 20% had one in any assay.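 Single-concentration screen, 48 h exposure, 96-well plates. Endpoint: percent growth. Below 10 = active.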 Some structures have more than one record in an assay (separate samples or runs), and their calls can disagree. The source made the active and inactive calls.
# Test system: NCI-H522 lung
# Assay: NCI-60 one-dose screen, 48 h (100 = growth as untreated, 0 = no growth, -100 = all killed)
# Settings: 10 µM
row,Compound,growth
1,COc1ccc(C(=O)C(CN(C)C)CN(C)C)cc1,-54.1% (active)
2,Cc1ccc(Sc2ccccc2N)cc1,71.4% (inactive)
3,O=[N+]([O-])c1cc[n+]([O-])cc1,83.1% (inactive)
4,CC1=CC(=C(c2ccc(N)cc2)c2ccc(N)cc2)C=CC1=N,-8.93% (active) and 60.9% (inactive)
5,CN(C)CCOC1(Cc2ccc(Cl)cc2Cl)CCC(C(C)(C)C)CC1 (centres undefined),9.54% (active) and 48.6% (inactive)
6,Cc1cc(N(CCOS(C)(=O)=O)CCOS(C)(=O)=O)ccc1C=Nc1ccc(-c2nc(Cc3ccccc3)sc2C)cc1,-91.3% (active)
7,C#CCN(Cc1ccc2nc(N)[nH]c(=O)c2c1)c1ccc(C(=O)NC(CCC(=O)O)C(=O)O)cc1 (centres undefined),80.2% (inactive)
8,C=C1C(=O)OC2CC1C(OC(C)=O)C/C(C)=C/CC/C(C)=C\CCC2(C)O (centres undefined),-83.9% (active)

# Test system: A549/ATCC NSCLC
# Assay: as above
# Settings: 10 µM
row,Compound,growth
1,COc1ccc(C(=O)C(CN(C)C)CN(C)C)cc1,118% (inactive)
2,Cc1ccc(Sc2ccccc2N)cc1,96% (inactive)
3,O=[N+]([O-])c1cc[n+]([O-])cc1,101% (inactive)
4,CC1=CC(=C(c2ccc(N)cc2)c2ccc(N)cc2)C=CC1=N,14.1% (inactive) and 16.9% (inactive)
5,CN(C)CCOC1(Cc2ccc(Cl)cc2Cl)CCC(C(C)(C)C)CC1 (centres undefined),38.9% (inactive) and 21.1% (inactive)
6,Cc1cc(N(CCOS(C)(=O)=O)CCOS(C)(=O)=O)ccc1C=Nc1ccc(-c2nc(Cc3ccccc3)sc2C)cc1,34.8% (inactive)
7,C#CCN(Cc1ccc2nc(N)[nH]c(=O)c2c1)c1ccc(C(=O)NC(CCC(=O)O)C(=O)O)cc1 (centres undefined),95% (inactive)
8,C=C1C(=O)OC2CC1C(OC(C)=O)C/C(C)=C/CC/C(C)=C\CCC2(C)O (centres undefined),64.1% (inactive)

# Test system: 786-0 renal
# Assay: as above
# Settings: 10 µM
row,Compound,growth
1,COc1ccc(C(=O)C(CN(C)C)CN(C)C)cc1,87.8% (inactive)
2,Cc1ccc(Sc2ccccc2N)cc1,108% (inactive)
3,O=[N+]([O-])c1cc[n+]([O-])cc1,106% (inactive)
4,CC1=CC(=C(c2ccc(N)cc2)c2ccc(N)cc2)C=CC1=N,23.5% (inactive) and 42.8% (inactive)
5,CN(C)CCOC1(Cc2ccc(Cl)cc2Cl)CCC(C(C)(C)C)CC1 (centres undefined),51.2% (inactive) and 24.3% (inactive)
6,Cc1cc(N(CCOS(C)(=O)=O)CCOS(C)(=O)=O)ccc1C=Nc1ccc(-c2nc(Cc3ccccc3)sc2C)cc1,13.8% (inactive)
7,C#CCN(Cc1ccc2nc(N)[nH]c(=O)c2c1)c1ccc(C(=O)NC(CCC(=O)O)C(=O)O)cc1 (centres undefined),12% (inactive)
8,C=C1C(=O)OC2CC1C(OC(C)=O)C/C(C)=C/CC/C(C)=C\CCC2(C)O (centres undefined),38.9% (inactive)
